Hit rate of the full screen: of about 52,000 compounds, about 1,700 (3.3%) were called active. This is one part of a sample in which actives are shown more often than they occur. Unmarked numbers belong to inactive results. No stated cut-off is given here; in the data, active means survival mostly below about 52% (no sharp cut-off); inactive means mostly above about 56%.

This assay has as its system Wild type. Nature of the assay: growth inhibition of S. aureus wild type versus tarO mutant, primary screen, teichoic acid synthesis inhibitors, RN4220, OD600 (AID 463173). Particulars: S. aureus RN4220 wild type/DeltatarO growth, OD600, 18 h, active compounds read low, screened at 18.75 µg/mL (by protocol).
As to `CC1CCCN(Cc2c(O)ccc3c(=O)c(-c4ccc(Cl)cc4)c(C(F)(F)F)oc23)C1` (stereo not drawn), the survival is 71%.

On to `O=C(Nc1ccccc1)Nc1nnc(SCC(=O)N2CCCCC2)s1`, for which the survival is 131%.

On to `CCCCN(CC)C(=O)CSc1nc2n[nH]c(C)c2c(=N)n1-c1cccc(Cl)c1`, for which the survival is -1% (active).

As for `CC(=O)c1cccc(NC(=O)c2ccc3c(c2)CCN3S(=O)(=O)c2ccccc2)c1`, the survival was 71%.

On to `Cc1ccc(NCc2cccn2-c2nnc(N3CCCCCC3)s2)cc1`, for which the survival is 77%.

For the compound `CCOc1ccc(CCNC(=O)Cn2ncc3c(=O)oc4ccc(C)cc4c32)cc1`, the survival is 80%.

Consider `CC(C)CCOc1ccc(Cn2c(=O)sc3ccccc32)cc1`, for which the survival was -3% (active).

In the case of `O=C(NCC(c1ccc2c(c1)OCO2)N1CCN(c2ccc(F)cc2)CC1)c1cccc([N+](=O)[O-])c1` (stereo not drawn), the survival was 83%.

Consider `Cc1c(C(=O)N2CCC(C)CC2)c(S(=O)(=O)NCc2ccc(Cl)cc2)c(C)n1C`, for which the survival is 133%.

With `Clc1ccc(CCNC(c2cccc(Cl)c2)c2nnc(-c3ccccc3)o2)cc1` (stereo not drawn), the survival is 5% (active).

For the compound `CC(C)CC(=O)NCC(c1ccc2c(c1)OCO2)N1CCN(c2ccccc2F)CC1` (stereo not drawn), the survival was 76%.

In the case of `COc1ccccc1NC(=O)C1=C(C)Nc2nc(SCc3ccccc3)nn2C1c1ccncc1` (stereo not drawn), the survival was 83%.

Turning to `Cc1cccc(S(=O)(=O)c2cn(Cc3ccc(F)cc3)c3cc(N4CCCCC4)c(F)cc3c2=O)c1`, the survival is -4% (active).

For the compound `Cc1ccc(Cl)cc1NC(=O)Nc1cccc(OCc2cc(=O)n3ccccc3n2)c1`, the survival was 64%.

`COc1cccc(-c2ccnc3c(-c4ccc(F)cc4)c(C)nn23)c1`: the survival was 99%.

As to `CCN(C(=O)c1cn(-c2ccc(OC)cc2)c(=O)c2ccccc12)c1cccc(Cl)c1`, the survival is 119%.

With `COc1ccc(-n2ncc3c2ncn2nc(-c4ccc(Cl)cc4Cl)nc32)cc1`, the survival is 92%.

As to `Cc1nn2c(-c3ccco3)ccnc2c1-c1ccc(F)cc1`, the survival is 75%.

On to `Cc1ccc(CNC(=O)C(CC(C)C)N2Cc3ccccc3C2=O)cc1` (stereo not drawn), for which the survival was 136%.

Regarding `CCCCc1ccc(NC(=O)c2ccc3c(c2)CCN3S(=O)(=O)CC)cc1`, the survival is 80%.

For `COc1ccc(C(C(=O)NC2CCCC2)N(Cc2ccc(C)cc2)C(=O)c2ccn[nH]2)cc1OC` (stereo not drawn), the survival is 103%.

`CNS(=O)(=O)c1ccccc1C(=O)N/N=C/c1ccc(OC)c(OC)c1`: the survival is 102%.

In the case of `CCCN(CCC)CCNC(=O)c1cc(-c2ccc(Br)s2)nc2ccccc12`, the survival is 80%.

For `CCc1ccc(S(=O)(=O)c2cnc3ccc(OC)cc3c2N2CCCC(C)C2)cc1` (stereo not drawn), the survival is 2% (active).

With `CCOc1ccc(CN2CCC(C(=O)NCC3CCCO3)CC2)cc1OC` (stereo not drawn), the survival was 99%.

Regarding `CC(C)(C)c1ccc(S(=O)(=O)N2CCC(Oc3ccc(-n4cnnn4)cc3)CC2)cc1`, the survival is 81%.

For the compound `CC(=O)Nc1ccc(Nc2c3c(c(C#N)c4nc5ccccc5n24)CCC3)cc1`, the survival is 100%.

As to `O=S(=O)(c1ccc(Nc2ccc(-c3ccccc3)nn2)cc1)N1CCCC1`, the survival is 104%.

As to `CCCOc1ccc(C2C(=O)N(C3CCCCCC3)CC(=O)N2CCC)cc1OC` (stereo not drawn), the survival was -6% (active).

As to `Cc1oc(-c2ccc(C(=O)NCCCOC(C)C)cc2)nc1CS(=O)(=O)c1ccccc1`, the survival is -6% (active).

Regarding `O=C(COCc1cc(-c2cccs2)on1)Nc1cccc(O)c1`, the survival was -3% (active).

For the compound `COc1ccccc1N(C)C(=O)Cn1c(=O)oc2cc(S(=O)(=O)N3CCCC3)ccc21`, the survival was 127%.

Consider `Cc1ccc(CCNC(=O)c2ccc(CSCc3ccccc3C)o2)cc1`, for which the survival was 0% (active).

As to `CCCSCCCNC(=O)C1CCCN(C(=O)c2cnn(-c3ccccc3)c2-n2cccc2)C1` (stereo not drawn), the survival was 107%.

On to `Cc1cc(C)nc(N2CCC(C(=O)Nc3nnc(C(C)C)s3)CC2)n1`, for which the survival is 107%.

With `COc1cccc(CNC(=O)Cn2c(SCC(=O)Nc3ccc(C)c(C)c3)nc3ccccc32)c1`, the survival was 76%.

For `COc1ccccc1Cn1cc(C(=O)c2ccc(C)cc2)c(=O)c2cc(C)ccc21`, the survival is 121%.

As for `Cc1cccn2c(=O)c3cc(C(=O)Nc4ccc(Cl)c(Cl)c4)sc3nc12`, the survival is 71%.

Regarding `Cc1ccc(Cc2c(C)nc3c(-c4ccccc4)c(C)[nH]n3c2=O)cc1`, the survival is -11% (active).

Regarding `CC(=O)c1cc2c(cc1N/C(=N/S(=O)(=O)c1ccc(Cl)cc1)c1ccc(F)cc1)OCO2`, the survival was 80%.

In the case of `O=C(Cn1c(=O)n(-c2ccc(F)cc2)c(=O)c2sc3ccccc3c21)NC1CCCCC1`, the survival was 91%.

For `CCOC(=O)c1cnc(-c2ccccc2)nc1Nc1ccc(C)cc1`, the survival was 111%.

Turning to `CC1CCc2c(sc3nnn(Cc4ccc(F)cc4)c(=O)c23)C1` (stereo not drawn), the survival is 1% (active).

In the case of `COc1ccc(CN2C(=O)N(c3ccc(F)cc3)C(=O)C2CC(=O)Nc2ccccc2)cc1` (stereo not drawn), the survival is 79%.

Take `Cc1c(NC=O)c(=O)n(-c2ccccc2)n1C`: the survival was 107%.

Turning to `COc1ccc(C(=O)NNc2ncnc3c2cnn3-c2ccc(C)cc2C)cc1`, the survival is -3% (active).

For `Cn1c(=O)sc2cc(NS(=O)(=O)c3ccc(C(C)(C)C)cc3)ccc21`, the survival was 73%.

Consider `COc1ccc(-n2ccnc(NCc3ccccc3Cl)c2=O)cc1OC`, for which the survival was 71%.

As to `COc1ccc(CNc2nc3c(-c4cccc(F)c4)nnn3c3ccccc23)cc1`, the survival was 86%.

On to `Cc1cc(-n2c(C)nc3ccccc3c2=O)ccc1NC(=O)c1cccc([N+](=O)[O-])c1C`, for which the survival was -2% (active).

For `CCN(CC)CCCNC(=O)c1nn(-c2ccc(OC)c(Cl)c2)c(=O)c2c1c1ccccc1n2C`, the survival is 80%.

In the case of `O=C(Cn1c(=O)c2ccccc2n(CC(=O)Nc2ccccc2F)c1=O)NCCc1ccccc1`, the survival was 89%.

Regarding `CCC1CN(C(=O)C2CCN(S(=O)(=O)c3c(C)noc3/C=C/c3ccccc3F)CC2)c2cc(Cl)ccc2O1` (stereo not drawn), the survival was 71%.

With `COc1ccc(NC(=O)CSc2nc3ccccc3nc2N2CCC(C)CC2)cc1`, the survival is 45%.

Consider `COc1ccccc1CN1C(=O)C(=O)c2cccc(C)c21`, for which the survival was 107%.

Take `Cc1ccc(NC(=O)Nc2nnc(N(C)Cc3ccccc3)s2)cc1`: the survival was 101%.

As to `CC1Cc2cc(S(=O)(=O)N(C)c3ccc(Br)cc3)ccc2N1C(=O)C1CC1` (stereo not drawn), the survival was 106%.

For the compound `CCCCN1C(=O)C(O)(c2c(C)[nH]c3ccccc23)c2cc(Br)ccc21` (stereo not drawn), the survival is 36%.

Regarding `Cc1nn(C(=O)c2ccccc2)c(C)c1Sc1ccc(Cl)cc1`, the survival was 6% (active).

In the case of `O=C(CC(c1ccccc1)c1cc(Br)ccc1O)NCC1(c2ccccc2)CCCC1` (stereo not drawn), the survival is 63%.

As for `CCOC(=O)c1cnc2ccc(OCC)cc2c1NCCN(C)C`, the survival was 103%.

Turning to `COc1ccc(CCNC(=O)c2ccc(Cn3c(=O)c4ccccc4n(Cc4ccccc4Cl)c3=O)cc2)cc1OC`, the survival was 95%.

Take `Cc1cccc(CNC(=O)CCCN2C(=O)CCn3nc(-c4cn(C)c5ccccc45)cc32)c1`: the survival is -6% (active).

Turning to `Cc1c(-c2cccc(NC(=O)Cc3ccccc3)c2)nc2ncccn12`, the survival is 73%.

For the compound `Fc1ccc(C(NCCc2ccc(Cl)cc2)c2nnc(-c3ccccc3)o2)c(Cl)c1` (stereo not drawn), the survival was 3% (active).

With `CCOc1ccc(NC(=O)NCCN2CCN(c3cc(Cl)ccc3C)CC2)cc1`, the survival was 53%.

Turning to `O=C(Nc1cccc(NC(=O)C2CCCO2)c1)c1ccco1` (stereo not drawn), the survival was 102%.

For the compound `COc1ccc(-n2ncc3c(NC(C)(C)CO)ncnc32)cc1`, the survival was 59%.

For the compound `COc1ccc(N2CC(NC(=O)c3ccco3)CC2=O)cc1` (stereo not drawn), the survival is 49%.

As to `CCc1ccccc1N(C)C(=O)c1cc2c(Cl)nc3ccc(C)cc3c2s1`, the survival is 0% (active).

`O=C(Cn1c(-c2cccs2)cc2ccccc21)NCCCN1CCN(c2ccc(F)cc2)CC1`: the survival is 136%.

Turning to `CCC(=O)N1CCc2cc(Br)cc(S(=O)(=O)N3CCCC(C(=O)Nc4ccc(C(C)C)cc4)C3)c21` (stereo not drawn), the survival is 106%.

For the compound `O=C1CC(c2nc3ccccc3n2CCC2CCCCC2)CN1c1ccccc1Cl` (stereo not drawn), the survival is 32% (active).

Regarding `Cc1ccc2nc(Cl)c3cc(C(=O)NC4CCCCCC4)sc3c2c1`, the survival is 119%.

Consider `CCOc1ccccc1NC(=O)Cn1nc2c3cc(F)ccc3n(Cc3cccc(C)c3)cc-2c1=O`, for which the survival is 81%.

On to `COc1ccc(O)c(-c2cn[nH]c2-c2cccs2)c1`, for which the survival was 105%.

On to `CCCNC(=O)C1CCC(Cn2c(=O)c3sccc3n(CC(=O)N(CC)CC)c2=O)CC1` (stereo not drawn), for which the survival was 128%.

Turning to `COc1ccc(Cc2nc3ccccc3n2Cc2ccccc2F)cc1`, the survival is 23% (active).

`CCOc1ccc(NC(=O)N2CCC(CN3CCCCCC3)CC2)cc1`: the survival was 111%.

Take `Cc1cccc(N2CCN(S(=O)(=O)c3ccc4c(c3)CCCN4C(=O)C3CCC3)CC2)c1C`: the survival is 86%.

As to `CCOC(=O)c1cc(-c2ccccc2)nn1Cc1ccccc1`, the survival was 2% (active).

For `CC(Sc1nc(-c2ccccc2)cc(C(F)(F)F)n1)C(=O)N1CCCC1` (stereo not drawn), the survival was 105%.

For `CC1CCc2c(sc(NC(=O)CCCOc3ccccc3)c2C(N)=O)C1` (stereo not drawn), the survival was 91%.

For the compound `Cc1ccc(Cl)cc1-n1c(SCC(=O)NCc2ccccc2)nc2n[nH]c(C)c2c1=N`, the survival is 72%.

As to `COc1ccc(NC(=O)C(Cc2ccccc2)n2cccc2)c(OC)c1` (stereo not drawn), the survival was 78%.

Turning to `Cc1ccc(Cl)cc1N1CCN(C(=O)c2ccc3nc(N4CCC(C)CC4)sc3c2)CC1`, the survival is 16%.

With `Cn1c(C(=O)NCCc2ccccc2)cc2c(=O)n3ccccc3nc21`, the survival is 80%.

As for `COc1ccc(-c2nc3sc(CCNC(=O)C(=O)Nc4ccc(C)c(C)c4)c(C)n3n2)cc1`, the survival was 117%.

The values above are taken from PubChem BioAssay AID463173 (ICCB-Longwood Screening Facility, Harvard Medical School, 2010).
